± gives the standard deviation.
What follows are sequences tested on MILI (PIWIL2) piRISC loaded with piRNA #1 (26 nt) (assay: pre-steady-state target cleavage rate (min^-1); guide: piRNA #1 5'p-UGAGGUAGUAGGUUGUAUAGUAUCCA; MIWI and MILI are mouse PIWI proteins and EfPiwi is from a freshwater sponge; tags in brackets are library labels; higher = faster piRNA-guided slicing of the target). Settings: auxiliary factor: 500 nM mouse GTSF1.
In short: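 Using HEPES–potassium acetate buffer at 33 °C, 1 nM active affinity-purified piRISC with a single synthetic guide was mixed with 0.1 nM transcribed, DNA-blocked target RNA library for 0–8 or 0–960 min, with or without 500 nM GTSF1 partner protein. Uncleaved targets were sequenced and normalised to depth and to weakly complementary targets, and three trials were pooled with k3 capped at 0.0001 min^-1. A burst-and-steady-state fit gave the pre-steady-state cleavage rate.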
In the case of GGAGACCUUACUAUACAACGUAGUACCUCA, the “pre-steady-state target cleavage rate” value is reported as 0.015 ± 0.0045. With GGAGACCUUACUAUACACCUACUACCUCA the “pre-steady-state target cleavage rate” value was 0.00774 ± 0.0034. With GGAGACGAUACAAUACAACCUACUAGCUCA the “pre-steady-state target cleavage rate” value was 0.137 ± 0.023. In the case of GGAGACCUUUCUAUACAACCUACUUCCUCA, the “pre-steady-state target cleavage rate” value is reported as 0.0321 ± 0.0062. With GGAGACCUAUGAUAUCAACCUACGUACCUCA the “pre-steady-state target cleavage rate” value was 0.00296 ± 0.0024. GGAGAGGAUACUAAACAACCUACUACGUCA was tested, and the “pre-steady-state target cleavage rate” value was 0.0356 ± 0.0057. For GGAGACCUAUCUAUAAAACCUACUACCUCA, the “pre-steady-state target cleavage rate” value was 0.0877 ± 0.013. GGAGUGGUUACUAUAGAACCUACUACCUCA was tested, and the “pre-steady-state target cleavage rate” value was 0.175 ± 0.014. For GGAGUGGAUUCAAUACAACCUACUACCUCA, the “pre-steady-state target cleavage rate” value was 0.142 ± 0.0076. For GGAGACCUAUCUAUACAUCCAACUACCUCA, the “pre-steady-state target cleavage rate” value was 0.00941 ± 0.0034. In the case of GGAGACCUAUCAAUACAUCCUACUACCUCA, the “pre-steady-state target cleavage rate” value is reported as 0.109 ± 0.02. For GGAGACCUAUGAUAACAACCUACUACCUUA, the “pre-steady-state target cleavage rate” value was 0.00415 ± 0.003. For GGAGACCUAACUAUUCAACCUACUAGCUCA, the “pre-steady-state target cleavage rate” value was 0.089 ± 0.024. For GGAGACCUAUGUAUACAACCUACAACCUCA, the “pre-steady-state target cleavage rate” value was 0.0609 ± 0.0082. GGAGACCUAUGAAUACAACCUCACUACCUCA was tested, and the “pre-steady-state target cleavage rate” value was 0.00378 ± 0.0031. GGAGACCUAUCUAUACAACCUACAACCACA was tested, and the “pre-steady-state target cleavage rate” value was 0.0576 ± 0.014. In the case of GGAGACGAUAGAAUACAACCUACUACCUCA, the “pre-steady-state target cleavage rate” value is reported as 0.137 ± 0.013. With GGAGACCUAUCUAUUCAACCUACUUCCUCA the “pre-steady-state target cleavage rate” value was 0.0412 ± 0.0086. GGAGACCUAUGUAUUCAUCCUACUACCUCA was tested, and the “pre-steady-state target cleavage rate” value was 0.0771 ± 0.011. In the case of GGAGACCUAUGAAUACAACCUAACUACCUCA, the “pre-steady-state target cleavage rate” value is reported as 0.00316 ± 0.0021. In the case of GGAGACGAUACCAUACAACCUACUACCUCA, the “pre-steady-state target cleavage rate” value is reported as 0.236 ± 0.027. For GGAGACCUUACUAUACAACCUACUUCCACA, the “pre-steady-state target cleavage rate” value was 0.0518 ± 0.013. With GGAGACCUAUCUAUACCACCUACUACCUCA the “pre-steady-state target cleavage rate” value was 0.095 ± 0.017. With GGAGUGGAUACUUUUCAACCUACUACCUCA the “pre-steady-state target cleavage rate” value was 0.156 ± 0.0072.
